PubChem BioAssay
“And” between values parts separate entries of the source, which are not always exact repeats. Equal entries are not always repeated. Records with an inconclusive call do not appear. Some structures have more than one record in an assay (separate samples or runs), and their calls can disagree. The source made the active and inactive calls.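 How the source made its calls, unless noted: active means normalized viability below 100% at a tested concentration; inactive means the rest.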

Columns and labels:
[1] = growth inhibition of DIPG glioma cells, dose response, cell-based, SU-DIPG-XVII, MIPE5.0, CellTiter-Glo, qHTS (AID 1347060; cut-off not given, nearly all actives have AC50 up to about 26 µM;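 further: cells exposed to compound for 48 hours before viability readout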); settings: SU-DIPG-XVII viability, CellTiter-Glo ATP luminescence
[2] = growth inhibition of DIPG glioma cells, dose response, cell-based, JHH-DIPG-1, MIPE4.0, CellTiter-Glo, qHTS (AID 1347062; cut-off not given, nearly all actives have AC50 up to about 27 µM;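 further: cells exposed to compound for two days before readout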); settings: JHH-DIPG-1 viability, CellTiter-Glo ATP luminescence
[3] = growth inhibition of DIPG glioma cells, dose response, cell-based, SU-DIPG-IV, MIPE4.0, CellTiter-Glo, qHTS (AID 1347063; cut-off not given, nearly all actives have AC50 up to about 30 µM;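 further: compound exposure lasted 48 hours before the viability readout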); settings: SU-DIPG-IV viability, CellTiter-Glo ATP luminescence
[4] = growth inhibition of DIPG glioma cells, dose response, cell-based, SU-DIPG-XIII, MIPE5.0, CellTiter-Glo, qHTS (AID 1347064; cut-off not given, nearly all actives have AC50 up to about 23 µM;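 further: cells exposed to compound for 48 hours before the viability read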); settings: SU-DIPG-XIII viability, CellTiter-Glo ATP luminescence
[5] = viability loss in pontine glioma line – cell-based, SU-DIPG-XXV, MIPE5.0, CellTiter-Glo, qHTS, dose response (AID 1347065; cut-off not given, nearly all actives have AC50 up to about 26 µM;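 further: cells exposed to compound for 48 hours before ATP readout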); settings: CellTiter-Glo ATP luminescence
[6] = JHH-DIPG-1 glioma cell viability, MIPE5.0 library, CellTiter-Glo luminescence, qHTS (AID 1347067; cut-off not given, nearly all actives have AC50 up to about 26 µM;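 further: cells exposed to compound for 48 hours before readout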); settings: JHH-DIPG-1 glioma viability, CellTiter-Glo ATP luminescence
[7] = SU-DIPG-XXV glioma cell viability, MIPE5.0 library, qHTS (AID 1347068; cut-off not given, nearly all actives have IC50 up to about 30 µM;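 further: cells exposed to compound for 48 hours before viability readout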)
[8] = sensitizers of A549 cells to miR-34 induction, primary screen, imaging, A549 dox-inducible miR-34, nuclei and caspase counts (AID 1347080;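 active means compounds whose cell count with miR-34 switched on is under 0.7 times the count with it off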); settings: A549 miR-34 inducible, Hoechst nuclei count, 48 h
[9] = modifiers of HSF1 nuclear foci, imaging, Selleck Cancer Library (AID 1347162; in the data active means plate-normalised HSF1 focus index below about 0.46); settings: human cells, at 10 µM; SSMD: measured here: HSF1 foci SSMD mean; cell count: measured here: cell number; plate-normalised HSF1 focus index: stronger effect = lower value
[10] = survival rescue of mitochondrial mutant cells in low glucose, primary screen, MELAS cybrids, Rieske KO mouse fibroblasts, CellTiter-Glo (AID 1508586;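 active means mean z-score across replicates of 1.96 or higher in either the MELAS or the Rieske mutant cell line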;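 further: z relative to plate mean and SD of compound and empty wells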)
[11] = ovarian cancer cell viability with rucaparib, profiling panel, oncology-focused library, rucaparib conditional (AID 1508598); settings: patient-derived ovarian cancer cells, CellTiter-Glo viability, 144 h, stronger effect = lower value

Which AC50 [1] does the source give for COc1ccc(S(=O)(=O)N(C(C)=O)c2ccccc2/C=C/c2cc[n+]([O-])cc2)cc1 here?
The AC50 was 1.48 µM (active).

And the AC50 [2]?
The AC50 was 0.935 µM (active).

And the AC50 [3]?
The AC50 was 0.372 µM (active).

And the AC50 [4]?
The AC50 was 2.63 µM (active).

And the AC50 [5]?
The AC50 was 1.18 µM (active).

And the AC50 [6]?
The AC50 was 1.86 µM (active).

With CN(c1ncccc1CNc1nc(Nc2ccc3c(c2)CC(=O)N3)ncc1C(F)(F)F)S(C)(=O)=O as the molecule, how does the AC50 [1] read?
The AC50 was 5.25 µM (active).

What about the AC50 [2] of the same molecule?
The AC50 was 5.9 µM (active).

What about the AC50 [3] of the same molecule?
The AC50 was 4.18 µM (active).

What about the AC50 [4] of the same molecule?
Its AC50 is 8.33 µM (active).

What about the AC50 [5] of the same molecule?
Its AC50 is 3.72 µM (active).

And the AC50 [6]?
Its AC50 is 8.33 µM (active).

And the IC50 [7]?
The IC50 was 11.8 µM (active).

What about the fold change ([8]; stronger effect = lower value, cell number ratio, induced over uninduced) of the same molecule?
Its fold change is 0.847 (inactive) and 0.961 (inactive) and 0.946 (inactive).

What about the fold change ([8]; measured here: relative caspase fold change +Dox/-Dox) of the same molecule?
The fold change was 0.469 and 1.06 and 0.671.

And the cell count ([8]; measured here: total cells with miR-34 induction, stronger effect = lower value)?
Its cell count is 1490 and 1380 and 1080.

What about the cell count ([8]; measured here: total cells without miR-34 induction) of the same molecule?
The cell count was 1760 and 1430 and 1140.

What about the SSMD [9] of the same molecule?
The SSMD was -7.81.

And the cell count [9]?
The cell count was 4390.

What about the plate-normalised HSF1 focus index [9] of the same molecule?
The plate-normalised HSF1 focus index was 0.528 (inactive).

What about the z-score ([10]; MELAS cybrid survival, CellTiter-Glo 48 h, stronger effect = higher value) of the same molecule?
The z-score was -0.34 (inactive) and -0.161 (inactive) and 2.09 (active).

And the z-score ([10]; Rieske KO mouse fibroblast survival, CellTiter-Glo 72 h)?
Its z-score is -0.291 and -0.23 and -5.55.

What about the viability ([11]; at 0.000305 µM, OCI-C5x cells, with rucaparib 10 µM, 100% = cells with rucaparib alone) of the same molecule?
The viability was 100% (inactive).

And the viability ([11]; at 0.000305 µM, OCI-C5x cells, without rucaparib)?
The viability was 125% (inactive).

What about the viability ([11]; at 0.000305 µM, OCI-P5x cells, with rucaparib 20 µM, 100% = cells with rucaparib alone) of the same molecule?
Its viability is 105% (inactive).

And the viability ([11]; at 0.000305 µM, OCI-P5x cells, without rucaparib)?
The viability was 110% (inactive).

What about the viability ([11]; at 0.00122 µM, OCI-C5x cells, with rucaparib 10 µM, 100% = cells with rucaparib alone) of the same molecule?
The viability was 110% (inactive).

What about the viability ([11]; at 0.00122 µM, OCI-C5x cells, without rucaparib) of the same molecule?
The viability was 111% (inactive).

What about the viability ([11]; at 0.00122 µM, OCI-P5x cells, with rucaparib 20 µM, 100% = cells with rucaparib alone) of the same molecule?
The viability was 110% (inactive).

And the viability ([11]; at 0.00122 µM, OCI-P5x cells, without rucaparib)?
The viability was 110% (inactive).

What about the viability ([11]; at 0.00488 µM, OCI-C5x cells, with rucaparib 10 µM, 100% = cells with rucaparib alone) of the same molecule?
Its viability is 106% (inactive).

What about the viability ([11]; at 0.00488 µM, OCI-C5x cells, without rucaparib) of the same molecule?
The viability was 130% (inactive).

What about the viability ([11]; at 0.00488 µM, OCI-P5x cells, with rucaparib 20 µM, 100% = cells with rucaparib alone) of the same molecule?
Its viability is 99.2% (active).

What about the viability ([11]; at 0.00488 µM, OCI-P5x cells, without rucaparib) of the same molecule?
The viability was 108% (inactive).

And the viability ([11]; at 0.0195 µM, OCI-C5x cells, with rucaparib 10 µM, 100% = cells with rucaparib alone)?
Its viability is 115% (inactive).

And the viability ([11]; at 0.0195 µM, OCI-C5x cells, without rucaparib)?
Its viability is 122% (inactive).

What about the viability ([11]; at 0.0195 µM, OCI-P5x cells, with rucaparib 20 µM, 100% = cells with rucaparib alone) of the same molecule?
The viability was 106% (inactive).

What about the viability ([11]; at 0.0195 µM, OCI-P5x cells, without rucaparib) of the same molecule?
The viability was 106% (inactive).

And the viability ([11]; at 0.0781 µM, OCI-C5x cells, with rucaparib 10 µM, 100% = cells with rucaparib alone)?
The viability was 111% (inactive).

What about the viability ([11]; at 0.0781 µM, OCI-C5x cells, without rucaparib) of the same molecule?
Its viability is 122% (inactive).

And the viability ([11]; at 0.0781 µM, OCI-P5x cells, with rucaparib 20 µM, 100% = cells with rucaparib alone)?
Its viability is 92.3% (active).

What about the viability ([11]; at 0.0781 µM, OCI-P5x cells, without rucaparib) of the same molecule?
Its viability is 101% (inactive).

And the viability ([11]; at 0.313 µM, OCI-C5x cells, with rucaparib 10 µM, 100% = cells with rucaparib alone)?
The viability was 110% (inactive).

And the viability ([11]; at 0.313 µM, OCI-C5x cells, without rucaparib)?
The viability was 119% (inactive).

What about the viability ([11]; at 0.313 µM, OCI-P5x cells, with rucaparib 20 µM, 100% = cells with rucaparib alone) of the same molecule?
The viability was 90.8% (active).

And the viability ([11]; at 0.313 µM, OCI-P5x cells, without rucaparib)?
Its viability is 93.6% (active).

What about the viability ([11]; at 1.25 µM, OCI-C5x cells, with rucaparib 10 µM, 100% = cells with rucaparib alone) of the same molecule?
The viability was 110% (inactive).

And the viability ([11]; at 1.25 µM, OCI-C5x cells, without rucaparib)?
The viability was 110% (inactive).

And the viability ([11]; at 1.25 µM, OCI-P5x cells, with rucaparib 20 µM, 100% = cells with rucaparib alone)?
Its viability is 76.7% (active).

What about the viability ([11]; at 1.25 µM, OCI-P5x cells, without rucaparib) of the same molecule?
The viability was 73.3% (active).

And the viability ([11]; at 5 µM, OCI-C5x cells, with rucaparib 10 µM, 100% = cells with rucaparib alone)?
The viability was 13% (active).

What about the viability ([11]; at 5 µM, OCI-C5x cells, without rucaparib) of the same molecule?
The viability was 19.1% (active).

And the viability ([11]; at 5 µM, OCI-P5x cells, with rucaparib 20 µM, 100% = cells with rucaparib alone)?
The viability was 33.5% (active).

What about the viability ([11]; at 5 µM, OCI-P5x cells, without rucaparib) of the same molecule?
The viability was 24.3% (active).
